# Records with an inconclusive call do not appear. Activity calls are given as the source filed them. Rule as the data show it, unless noted: active = inhibition above about 80%; inactive = the rest.
# How the values were obtained:
# [1] = viability loss in pontine glioma line – cell-based, SU-DIPG-XVII, MIPE5.0, CellTiter-Glo, qHTS, dose response (AID 1347060; cut-off not given, nearly all actives have AC50 up to about 26 µM;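 as to AC50: cells exposed to compound for 48 hours before viability readout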); conditions: CellTiter-Glo ATP luminescence
# [2] = viability loss in pontine glioma line – cell-based, SU-DIPG-XIII, MIPE5.0, CellTiter-Glo, qHTS, dose response (AID 1347064; cut-off not given, nearly all actives have AC50 up to about 23 µM;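 as to AC50: cells exposed to compound for 48 hours before the viability read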); conditions: CellTiter-Glo ATP luminescence
# [3] = viability loss in pontine glioma line – cell-based, SU-DIPG-XXV, MIPE5.0, CellTiter-Glo, qHTS, dose response (AID 1347065; cut-off not given, nearly all actives have AC50 up to about 26 µM;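 also: cells exposed to compound for 48 hours before ATP readout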); conditions: CellTiter-Glo ATP luminescence
# [4] = JHH-DIPG-1 glioma cell viability, MIPE5.0 library, CellTiter-Glo luminescence, qHTS (AID 1347067; cut-off not given, nearly all actives have AC50 up to about 26 µM;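 also: cells exposed to compound for 48 hours before readout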); conditions: JHH-DIPG-1 glioma viability, CellTiter-Glo ATP luminescence
# [5] = growth inhibition of DIPG cells – cell-based, MIPE5.0 library, qHTS (AID 1347068; cut-off not given, nearly all actives have IC50 up to about 30 µM;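 as to IC50: cells exposed to compound for 48 hours before viability readout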); conditions: SU-DIPG-XXV viability
# [6] = growth inhibition, single agent or in combination, cell-based, chromothripsis tumors, cisplatin or BGB combos (AID 1671449); conditions: LFS_MB_P medulloblastoma cells;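 also: cells exposed for 96 hours; 0% = vehicle DMSO and 100% = killing by high DMSO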
# [7] = growth inhibition, single agent and combos, cell-based, chromothripsis tumors, cisplatin or BGB combos (AID 1671450); conditions: HDN33 neuroblastoma cells, stronger effect = higher value;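 also: cells exposed to compound for four days; 0% = vehicle DMSO and 100% = cell killing by high DMSO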
# [8] = growth inhibition, single agents and combos, ICB984, cell-based, cisplatin or BGB combos, synergistic combos for chromothripsis tumors (AID 1671451; call rule not given here;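 also: cells exposed for 96 hours before readout; 0% = vehicle DMSO and 100% = killing by high DMSO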); conditions: ICB984 medulloblastoma cells, drug combinations, stronger effect = higher value
# [9] = growth inhibition, single agents and combos, LFS_MB_1R, cell-based, cisplatin or BGB combos, synergistic combos for chromothripsis tumors (AID 1671452); conditions: LFS_MB_1R medulloblastoma cells, stronger effect = higher value;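 also: cells exposed for 96 hours before readout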
# [10] = growth inhibition, single agents and combos, HTB85, cell-based, BGB or cisplatin IC20 combos, synergistic combos for chromothripsis tumors (AID 1671453); conditions: HTB85 osteosarcoma cells, drug combinations, stronger effect = higher value;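 also: cells exposed for 96 hours before readout; 0% = vehicle DMSO and 100% = high DMSO killing control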
# [11] = growth inhibition, single agents and combos, CRL2098, cell-based, BGB or cisplatin IC20 combos, synergistic combos for chromothripsis tumors (AID 1671454); conditions: CRL2098 osteosarcoma cells, drug combinations, stronger effect = higher value;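 also: cells exposed for 96 h before readout; 0% = vehicle DMSO and 100% = killing by high DMSO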
# [12] = growth inhibition, single agents and combos, HD-MB03, cell-based, BGB or cisplatin IC20 combos, synergistic combos for chromothripsis tumors (AID 1671455; in the data active = inhibition above about 83%;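 also: 0% = vehicle DMSO and 100% = high DMSO as cytotoxic control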); conditions: HD-MB03 medulloblastoma cells, stronger effect = higher value
# [13] = growth inhibition, single agents and combos, UWB1.289, cell-based, BGB or cisplatin combos, synergistic combos for chromothripsis tumors (AID 1671456); conditions: UWB1.289 ovarian carcinoma cells, stronger effect = higher value;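 also: cells exposed to compound for four days; 0% = vehicle DMSO and 100% = killing by high DMSO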
# [14] = growth inhibition, MDA-MB-436, cell-based, BGB or cisplatin combos, synergistic combos for chromothripsis tumors (AID 1671458; call rule not given here;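 also: cells exposed for 96 hours; 0% = vehicle DMSO and 100% = killing by high DMSO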); conditions: MDA-MB-436 breast carcinoma growth inhibition, drug combinations, stronger effect = higher value
# [15] = BT084 cell growth, single and combined drugs, ICGC_MB145, cisplatin and BGB IC40 combos (AID 1671461); conditions: BT084 medulloblastoma cells, drug combinations, stronger effect = higher value;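 also: cells exposed to drugs for 96 hours; 0% = vehicle DMSO and 100% = high DMSO full killing control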
# [16] = RCMB18 cell growth, single agent and combined, cisplatin and BGB IC40 combos (AID 1671462); conditions: RCMB18 medulloblastoma cells, stronger effect = higher value;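 also: cells exposed to compound for four days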
# [17] = CRL1545 cell growth, single agent and combined, cisplatin and BGB IC20 combos (AID 1671464); conditions: CRL1545 osteosarcoma cells, stronger effect = higher value;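 also: cells exposed to compound for 96 hours before readout; 0% = vehicle DMSO and 100% = high DMSO killing control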
# [18] = viability loss with induced miR-34 in A549 – imaging, A549 dox-inducible miR-34, nuclei and caspase counts, primary screen (AID 1347080;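 active = compounds whose cell count with miR-34 switched on is under 0.7 times the count with it off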); conditions: A549 miR-34 inducible, Hoechst nuclei count, 48 h
# [19] = MELAS cybrid and Rieske KO viability enhancers – cell-based, MELAS cybrids, Rieske KO mouse fibroblasts, CellTiter-Glo, primary screen (AID 1508586;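 active = mean z-score across replicates of 1.96 or higher in either the MELAS or the Rieske mutant cell line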;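 also: z relative to plate mean and SD of compound and empty wells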); conditions: low glucose
# [20] = measured here: combination with BGB IC40, at 0.05 µM
# [21] = measured here: with BGB IC20 combination, at 0.5 µM
# [22] = measured here: with cisplatin IC20 combination, at 0.5 µM
# [23] = measured here: combination with cisplatin, at 0.5 µM
structure (smiles),measurement,setting,value
C=C1[C@H](CO)[C@@H](O)C[C@@H]1n1cnc2c(=O)[nH]c(N)nc21,outcome,[1],inactive
same,outcome,[2],inactive
same,outcome,[3],inactive
same,outcome,[4],inactive
same,outcome,[5],inactive
same,inhibition,"[6]; at 0.5 µM, stronger effect = higher value",-21.8% (inactive)
same,inhibition,"[6]; measured here: combination with BGB IC20, at 0.005 µM",5.29%
same,inhibition,"[6]; measured here: combination with BGB IC40, at 0.005 µM",73.1%
same,inhibition,[6]; [20],2.38%
same,inhibition,"[6]; measured here: combination with cisplatin, at 0.5 µM, stronger effect = higher value",-17.3%
same,inhibition,"[6]; measured here: combination with cisplatin, at 5 µM, stronger effect = higher value",-13.1%
same,inhibition,"[7]; BGB combo, at 5 µM",-36.2%
same,inhibition,[7]; at 0.5 µM,-7.93% (inactive)
same,inhibition,"[7]; cisplatin combo, at 5 µM",-16.1%
same,inhibition,[7]; [21],-13.1%
same,inhibition,[7]; [22],-0.869%
same,inhibition,"[7]; single agent, at 5 µM",-23.6%
same,inhibition,"[8]; BGB IC20 combo, at 0.005 µM",-16%
same,inhibition,"[8]; BGB IC40 combo, at 0.005 µM",-1.32%
same,inhibition,"[8]; BGB IC40 combo, at 0.05 µM",-29.5%
same,inhibition,[8]; at 0.5 µM,-11.2% (inactive)
same,inhibition,"[8]; cisplatin combo, at 0.05 µM",-36.2%
same,inhibition,"[8]; cisplatin combo, at 0.5 µM",-7.79%
same,inhibition,"[8]; cisplatin combo, at 5 µM",-2.87%
same,inhibition,"[8]; measured here: 5 uM single agent, at 5 µM",-12.5%
same,inhibition,[9]; at 0.5 µM,-2.98% (inactive)
same,inhibition,[9]; [20],-6.72%
same,inhibition,[9]; [23],-9.39%
same,inhibition,"[9]; measured here: combination with cisplatin, at 5 µM",13.9%
same,inhibition,[10]; at 0.5 µM,-14.3% (inactive)
same,inhibition,"[10]; measured here: with BGB IC20, at 0.5 µM",-14.3%
same,inhibition,"[10]; measured here: with BGB IC20, at 5 µM",-13%
same,inhibition,"[10]; measured here: with cisplatin IC20, at 0.5 µM",-20.6%
same,inhibition,"[10]; measured here: with cisplatin IC20, at 5 µM",-13.2%
same,inhibition,"[10]; single agent, at 5 µM",-13%
same,inhibition,[11]; at 0.5 µM,-23% (inactive)
same,inhibition,"[11]; measured here: combination with BGB at IC20, at 0.5 µM",-65.5%
same,inhibition,"[11]; measured here: combination with cisplatin at IC20, at 0.5 µM",-29.3%
same,inhibition,[12]; at 0.5 µM,0.83% (inactive)
same,inhibition,"[12]; measured here: combo with BGB at IC20, at 0.5 µM",-0.76%
same,inhibition,"[12]; measured here: combo with cisplatin at IC20, at 0.5 µM",-1.27%
same,inhibition,[13]; at 0.5 µM,-8.13% (inactive)
same,inhibition,"[13]; measured here: inhibition with BGB combination, at 0.05 µM",1.38%
same,inhibition,"[13]; measured here: inhibition with cisplatin combination, at 0.05 µM",-3.75%
same,inhibition,[14]; at 0.5 µM,-0.47% (inactive)
same,inhibition,"[14]; measured here: BGB combination, at 0.5 µM",-0.92%
same,inhibition,"[14]; measured here: BGB combination, at 5 µM",-0.668%
same,inhibition,"[14]; measured here: cisplatin combination, at 0.5 µM",0.06%
same,inhibition,"[14]; measured here: cisplatin combination, at 5 µM",-10.2%
same,inhibition,[15]; at 0.5 µM,4.2% (inactive)
same,inhibition,"[15]; cisplatin combination, at 0.5 µM",2.02%
same,inhibition,"[15]; cisplatin combination, at 5 µM",-20%
same,inhibition,"[15]; measured here: BGB IC40 combination 0.05 uM, at 0.05 µM",-15.2%
same,inhibition,"[15]; single agent, at 5 µM",6.8%
same,inhibition,[16]; at 0.5 µM,-7.97% (inactive)
same,inhibition,"[16]; cisplatin combo, at 5 µM",3.9%
same,inhibition,"[16]; measured here: BGB IC40 combination, at 0.05 µM",-6.21%
same,inhibition,[16]; [23],-17.4%
same,inhibition,"[16]; single agent, at 5 µM",-2.06%
same,inhibition,[17]; at 0.5 µM,-6.46% (inactive)
same,inhibition,[17]; [21],-39.9%
same,inhibition,[17]; [22],8.8%
same,inhibition,"[17]; single agent, at 0.05 µM",4.9%
same,inhibition,"[17]; single agent, at 5 µM",-41.7%
CCOC(=O)CCNc1cc(N2CCc3ccccc3CC2)nc(-c2ccccn2)n1,AC50,[1],2.95 µM (active)
same,AC50,[2],3.32 µM (active)
same,AC50,[3],14.8 µM (active)
same,AC50,[4],5.25 µM (active)
same,IC50,[5],8.33 µM (active)
same,fold change,"[18]; stronger effect = lower value, cell number ratio, induced over uninduced",0.698 (active)
same,fold change,[18]; measured here: relative caspase fold change +Dox/-Dox,1.37
same,cell count,"[18]; measured here: total cells with miR-34 induction, stronger effect = lower value",3830
same,cell count,[18]; measured here: total cells without miR-34 induction,5480
same,z-score,"[19]; MELAS cybrid survival, CellTiter-Glo 48 h, stronger effect = higher value",-0.444 (inactive)
same,z-score,"[19]; Rieske KO mouse fibroblast survival, CellTiter-Glo 72 h",-0.225
